Results filed as inconclusive are left out. The source made the active and inactive calls. The calls were made as follows: active = hit-call score of the fitted dose curve at least 0.9, where 1 is the maximum; inconclusive = response in the unintended direction; inactive = score below 0.9.

mouse Estrogen Receptor alpha (Era), Esr1 (gene 13982), sequence (P19785 whole entry, looked up): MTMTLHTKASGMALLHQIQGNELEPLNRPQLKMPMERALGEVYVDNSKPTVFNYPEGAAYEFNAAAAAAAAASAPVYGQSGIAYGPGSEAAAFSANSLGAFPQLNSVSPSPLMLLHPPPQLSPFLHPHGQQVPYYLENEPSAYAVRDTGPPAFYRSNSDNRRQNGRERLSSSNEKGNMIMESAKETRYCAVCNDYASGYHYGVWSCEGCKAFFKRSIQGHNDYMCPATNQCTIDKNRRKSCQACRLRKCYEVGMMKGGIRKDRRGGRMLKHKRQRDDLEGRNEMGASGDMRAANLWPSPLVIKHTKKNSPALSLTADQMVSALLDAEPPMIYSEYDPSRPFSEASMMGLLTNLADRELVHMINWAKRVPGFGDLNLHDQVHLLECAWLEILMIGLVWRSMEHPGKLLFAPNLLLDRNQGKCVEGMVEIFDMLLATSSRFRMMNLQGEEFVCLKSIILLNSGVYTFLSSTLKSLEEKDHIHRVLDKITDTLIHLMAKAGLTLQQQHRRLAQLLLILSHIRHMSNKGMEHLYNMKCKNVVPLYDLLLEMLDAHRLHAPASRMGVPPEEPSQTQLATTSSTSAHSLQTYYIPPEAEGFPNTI

The assay has as its target mouse Estrogen Receptor alpha (Era), Esr1 (gene 13982) (UniProt P19785). The experiment in a line: NVS_NR_mERa: NovaScreen (NVS) Nuclear Receptor Binding Assay for mouse Estrogen Receptor alpha (Era) (AID 2283378).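 Also: hit means loss of bound radioligand signal relative to DMSO.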 The method, then:
NVS_NR_mERa is a biochemical, single-readout assay that uses extracted gene-proteins in a cell-free assay. Measurements were taken 18 hours after chemical dosing in a 96-well plate.NVS_NR_mERa is one of one assay component(s) measured or calculated from the NVS_NR_mERa assay. It is designed to make measurements of radioligand binding, a form of binding reporter, as detected with scintillation counting signals by Filter-based radiodetection technology.Data from the assay component NVS_NR_mERa was analyzed into 1 assay endpoint. This assay endpoint, NVS_NR_mERa, was analyzed in the positive analysis fitting direction relative to DMSO as the negative control and baseline of activity. Using a type of binding reporter, loss-of-signal activity can be used to understand changes in the binding as they relate to the gene Esr1. Furthermore, this assay endpoint can be referred to as a primary readout, because the performed assay has only produced 1 assay endpoint. To generalize the intended target to other relatable targets, this assay endpoint is annotated to the nuclear receptor intended target family, where the subfamily is steroidal.
Binding assays used specific radioligands (tritiated, iodinated) with non-radioactive competitive displacement ligands in agonist or antagonist protocols (as indicated) and various reference compounds and inhibitors to titrate specific binding to receptors and transporters. Most enzyme assays (CYPs, kinases, phosphatases, proteases, HDACs) used recombinant protein and specific substrates (fluorescence mostly, some colorimetric and radioactive) and inhibitors, followed by a biochemical separation of substrate and product. All assays for the biochemical HTS were initially run in duplicate at a single concentration (10 uM for CYP450 assays and 25 uM for all others). […] Each assay was run with positive and negative controls, and concurrent controls on every plate. The follow-up (secondary) screen tested active chemical-pairs in concentration series, as well as a few additional assays not tested in the primary screen, some selected negative inactives, and several cases re-run in the concentration series for confirmatory purposes.
`C=CC#N`: the compound was classed as inactive.

As for `CCOC(=O)Nc1cccc(OC(=O)Nc2ccccc2)c1`, the result was inactive.

With `O=C(CCl)CCl`, the compound was classed as inactive.

For `CCOP(=S)(OCC)Oc1nc(Cl)c(Cl)cc1Cl`, the outcome was inactive.

With `CC(C)OC(=O)Nc1ccccc1`, the AC50 is 5.18 µM (active).

Regarding `Oc1ccc(-c2ccccc2)cc1`, the AC50 is 17.7 µM (active).

On to `Clc1ccc(COC(Cn2ccnc2)c2ccc(Cl)cc2Cl)cc1` (stereo not given), for which the result was inactive.

For `C[C@]12CC[C@H](O)CC1=CC[C@@H]1[C@@H]2CC[C@]2(C)C(=O)CC[C@@H]12`, the AC50 was 2.17 µM (active).

Take `CCN1CCC2(CC1)COc1cc3c(cc12)N(C(=O)c1ccc(-c2ccc(-c4nnc(C)o4)cc2C)cc1)CC3`: the AC50 is 0.174 µM (active).

Regarding `CCC[CH2][Sn]([CH2]CCC)([CH2]CCC)[O]C(=O)c1ccccc1`, the outcome was inactive.

Take `O=C1CCCN1`: the compound was called inactive.

Regarding `CC1(C)CCC(Cc2ccc(Cl)cc2)C1(O)Cn1cncn1` (stereo not given), the compound was classed as inactive.

As to `Cl/C=C/Cl`, the compound was classed as inactive.

In the case of `Fc1ccc(C2(Cn3cncn3)OC2c2ccccc2Cl)cc1` (stereo not given), the compound was classed as inactive.

Consider `CC(C)(c1ccccc1)c1ccc(O)c(C(C)(C)c2ccccc2)c1`, for which the outcome was inactive.

For the compound `ClCC(Cl)CCl`, the result was inactive.

Turning to `C=C(C)C(=O)[O][Sn]([CH2]CCC)([CH2]CCC)[CH2]CCC`, the AC50 is 9.68 µM (active).

Turning to `NNC(=S)NN`, the AC50 was 0.0993 µM (active).

As to `C=CC(=O)OCCCCCC(C)C`, the compound was classed as inactive.

For `COP(=O)(OC)O/C(=C\Cl)c1cc(Cl)c(Cl)cc1Cl`, the outcome was inactive.

Values taken from PubChem BioAssay (EPA / NIEHS).
